# The campaign covered roughly 290,000 compounds. About 2,300 (0.79%) were called active. What follows is part of a selection rich in actives, with near analogues and random picks from the rest. Values without a mark were called inactive. Cut-off read from the data, not from the text of the source: active = inhibition above about 22%; inactive = the rest.
# Test: cytotoxicity in IEC-6 intestinal epithelial cells, primary screen, cytotoxicity control for KLF5 inhibitor project, cell-based, luminescence (AID 1825);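 note: 0% = plate median of test compound wells and 100% = cytotoxic reference compound wells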
# Details: IEC-6 cytotoxicity, luminescence viability; at 5 µM; stronger effect = higher value
row,SMILES,inhibition
1,Cc1ccc(CS(=O)(=O)c2ncc(Cl)c(C(=O)Nc3nnc(C)s3)n2)cc1,83.7% (active)
2,CC(C)(C)NS(=O)(=O)c1ccc(NC(=O)C2CCCO2)cc1 (configuration not stated),-5%
3,CCOC(=O)C1=C(c2ccc(OC)cc2)C(=O)c2ccccc2C1=O,-1.7%
4,O=C(CNC(=O)c1cccs1)N/N=C/c1cccc(Br)c1,-5.3%
5,O=C(CSc1ncn[nH]1)N/N=C/c1ccc(F)cc1,2.8%
6,C/C(=N\NC(=O)c1ccoc1C)c1ccccc1O,98.7% (active)
7,COc1ccc(-n2nnnc2-c2nc3ccccc3s2)cc1,-9%
8,COc1ccccc1Nc1ncnc2c1oc1ccccc12,-0.2%
9,CN(C)CCNC(=O)c1[nH]nc2c1CCc1ccccc1-2,-3.9%
10,CC(C)c1nc2ccc(C(=O)O)cc2[nH]1,-6%
11,COc1ccccc1C(C)NC(=O)Cc1ccsc1 (configuration not stated),1.9%
12,COc1ccc(CCNC(=O)c2c(C)nn(-c3ccccc3)c2Cl)cc1,-1.7%
13,CCc1nn(CCCC(=O)Nc2ccc(C)cc2C)c(=O)c2cc3occc3n12,-4.9%
14,COc1ccc(N2CC(C(=O)N[C@@H](C)C(=O)N3CCCCC3)CC2=O)cc1 (some centres not stated),4.5%
15,C=CCc1ccccc1OCC(=O)N/N=C/c1ccccc1OCC,1.4%
16,COc1cccc(CNC(=O)c2nnn(CC(=O)Nc3cc(Cl)ccc3C)c2N)c1,19.7%
17,COc1ccc(C2CC(=O)Nc3cc(C)c(C)cc32)c(OC)c1OC (configuration not stated),1.9%
18,Cc1ccc(Oc2ccc3c(c2)C(=O)N(c2cccc4cccnc24)C3=O)cc1,25.8% (active)
19,Cc1cc(Oc2ccc(Cl)cc2)nc(SCC(=O)c2ccccc2)n1,1.9%
20,Cc1ccc(S(=O)(=O)N2CCN(C)CC2)cc1,-1.1%
21,COc1ccc(Nc2cc(=O)oc3ccccc23)cc1,46.4% (active)
22,COC1=C(N2CCOCC2)C(=O)c2ccccc2C1=O,-1.6%
23,CC(NC(=O)Cn1cc(C(F)(F)F)cc(Cl)c1=O)c1ccccc1 (configuration not stated),4.4%
24,COc1ccc(C)cc1Nc1nc(C)nc2c1oc1ccccc12,34.1% (active)
25,COc1cc(C(=O)NN(CCC#N)C2=NS(=O)(=O)c3ccccc32)cc(OC)c1OC,-4.2%
26,COc1ccccc1C1C2=C(COC2=O)Nc2cc3c(cc21)OCO3 (configuration not stated),92.2% (active)
27,CC(C)c1cc(C(=O)N/N=C/c2ccoc2)c(O)c(C(C)C)c1,-1.3%
